Measured values published in PubChem BioAssay AID1159580 (chemical genetic matrix, 2015).
The whole screen tested about 5,500 compounds, of which about 2,000 (36%) were called active. Another 18% or so got no clear call; they are omitted. Cut-off read from the data, not from the text of the source: active = normalized growth mostly below about 0.91 (no sharp cut-off); inconclusive = no clear call, values can overlap the other calls; inactive = mostly above about 0.92. The list shows a part of the results.

Assay: chemical genetic growth profiling, strain panel (AID 1159580);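 note: tested at 20 µM; growth read once vehicle control cultures reached saturation at 30 °C; 1 = growth at the plate median or of vehicle wells; lower values mean less growth of the strain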
Details: S. cerevisiae deletion strains, growth OD

Measured: normalized growth

O=S(=O)(c1cccc2c(I)cccc12)N1CCCNCC1
inactive: locus YAL013W, strain DEP1, active compounds read low 0.983 | locus YAL040C, strain CLN3, active compounds read low 0.979 | locus YCL061C, strain MRC1 (second series), active compounds read low 0.984 | locus YDR150W, strain NUM1, active compounds read low 0.991 | locus YDR363W, strain ESC2, active compounds read low 0.958 | locus YER002W, strain NOP16, active compounds read low 1.01 | locus YGR078C, strain PAC10, active compounds read low 0.982 | locus YGR229C, strain SMI1, active compounds read low 1 | locus YJR075W, strain HOC1, active compounds read low 1.01 | locus YNL128W, strain TEP1, active compounds read low 1.06 | locus YNL153C, strain GIM3, active compounds read low 0.927 | locus YNL175C, strain NOP13, active compounds read low 0.995 | locus YNL197C, strain WHI3, active compounds read low 0.986 | locus YNL224C, strain SQS1, active compounds read low 1.02 | locus YOR083W, strain WHI5 (second series), active compounds read low 0.932 | locus YPL241C, strain CIN2, active compounds read low 0.984
